Molecules are shown by their SMILES. Compounds without any hit were thinned out: in the full panel of roughly 83,000, 20% have a hit.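 Plates (96-well) were seeded with cells, treated with compound at one concentration, and incubated for 48 hours before percent growth was determined.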 A number with no mark means an inactive call. The source made the active and inactive calls. How the source made its calls: active means growth percent below 10; inactive means the rest.

What all share (test): NCI-60 one-dose screen, 48 h (100 = growth as untreated, 0 = no growth, -100 = all killed)
One test relates to HCT-15 colon. The settings on record: 10 µM unless noted.
Another test relates to HT29 colon. The settings on record: 10 µM unless noted.
The subject of the next test is SNB-75 CNS. The settings on record: 10 µM unless noted.
In another test the test system is SNB-19 CNS. The settings on record: 10 µM unless noted.
The test system of the next test is U251 CNS. The settings on record: 10 µM unless noted.
A further test has as its system PC-3 prostate. The settings on record: 10 µM unless noted.
The next test relates to SK-MEL-5 melanoma. The settings on record: 10 µM unless noted.
A further test concerns UACC-62 melanoma. The settings on record: 10 µM unless noted.
For the next test, the system named is LOX IMVI melanoma. The settings on record: 10 µM unless noted.
Another test concerns SK-MEL-28 melanoma. The settings on record: 10 µM unless noted.
A further test deals with SK-MEL-2 melanoma. The settings on record: 10 µM.
The test system of a further test is EKVX NSCLC. The settings on record: 10 µM unless noted.
In a further test the test system is SN12C renal. The settings on record: 10 µM unless noted.
Another test deals with UO-31 renal. The settings on record: 10 µM unless noted.
In the next test the test system is TK-10 renal. The settings on record: 10 µM unless noted.
In another test the test system is ACHN renal. The settings on record: 10 µM unless noted.
The subject of another test is CAKI-1 renal. The settings on record: 10 µM unless noted.
In a further test the test system is CCRF-CEM leukemia. The settings on record: 10 µM unless noted.
In the next test the test system is MOLT-4 leukemia. The settings on record: 10 µM unless noted.

Take `COc1ccc(OC)c(NC2=C(SCCc3ccccc3)C(=O)c3ccccc3C2=O)c1`: the growth in the test with HCT-15 colon was 64.2%; with HT29 colon, 106%; in the test with SNB-75 CNS, 78%; with SNB-19 CNS, 82.2%; with U251 CNS, 77%; in the test on PC-3 prostate, 64.7%. The growth in the test on SK-MEL-5 melanoma was 80.9%; with UACC-62 melanoma it was 62.1%; with LOX IMVI melanoma, 66.4%; with SK-MEL-28 melanoma, 108%; with SK-MEL-2 melanoma it was 73.2%; in the test on EKVX NSCLC, 77.3%. For the same molecule, the growth is 91.2% with SN12C renal; 61.6% with UO-31 renal; 110% in the test with TK-10 renal; 77.2% in the test on ACHN renal; 63.7% with CAKI-1 renal; 122% with CCRF-CEM leukemia. For the same molecule, the growth with MOLT-4 leukemia is 80.4%.

As for `COc1ccc2c(CCCCC(c3ccccc3)c3ccccc3)c3[n+](cc2c1OC)CCc1cc2c(cc1-3)OCO2`, the growth is -47% (active) in the test on HCT-15 colon; -73.7% (active) in the test with HT29 colon; -74% (active) in the test on SNB-75 CNS; -65.2% (active) with SNB-19 CNS; -93.2% (active) in the test with U251 CNS; -75% (active) with PC-3 prostate. Further, the growth in the test with SK-MEL-5 melanoma was -99.5% (active); with UACC-62 melanoma it was -63.6% (active); with LOX IMVI melanoma, -100% (active); in the test with SK-MEL-28 melanoma it was -82.1% (active); with SK-MEL-2 melanoma, -70.4% (active); with EKVX NSCLC it was -31.8% (active). In addition, the growth in the test on SN12C renal is -77.7% (active); in the test with UO-31 renal, -42.1% (active); with TK-10 renal it was -51% (active); with ACHN renal it was -19.1% (active); with CAKI-1 renal, 16.6%; in the test with CCRF-CEM leukemia, 5.53% (active). For the same molecule, the growth in the test with MOLT-4 leukemia was -20.7% (active).

Take `COc1ccc2c(CCCC(c3ccccc3)c3ccccc3)c3[n+](cc2c1OC)CCc1cc2c(cc1-3)OCO2`: the growth was 13.2% with HCT-15 colon; -2.94% (active) with HT29 colon; -19.1% (active) in the test on SNB-75 CNS; -16.4% (active) in the test on SNB-19 CNS; -76.2% (active) with U251 CNS; -68.8% (active) in the test with PC-3 prostate. In addition, the growth is -100% (active) with SK-MEL-5 melanoma; -71.7% (active) in the test with UACC-62 melanoma; -100% (active) in the test on LOX IMVI melanoma; -78.7% (active) in the test on SK-MEL-28 melanoma; -52.4% (active) in the test with SK-MEL-2 melanoma; 14.9% with EKVX NSCLC. The growth with SN12C renal is -65.6% (active); in the test with UO-31 renal it was 5.46% (active); with TK-10 renal, -30.7% (active); with ACHN renal it was 11.6%; in the test on CAKI-1 renal, 57.7%; in the test with CCRF-CEM leukemia, 5.53% (active). Also, the growth in the test on MOLT-4 leukemia was -20.5% (active).

For the molecule `CCCCCCCC(=O)SCC/C=C/[C@@H]1CC(=O)NCc2nc(co2)C2=N[C@@](C)(CS2)C(=O)N[C@@H](C(C)C)C(=O)O1`, the growth is 0.603% (active) in the test on HCT-15 colon; 2.22% (active) in the test on HT29 colon; 26.1% with SNB-75 CNS; 9.15% (active) in the test on SNB-19 CNS; -61.2% (active) with U251 CNS; 9.75% (active) in the test on PC-3 prostate. The growth is -93.5% (active) with SK-MEL-5 melanoma; -68% (active) with UACC-62 melanoma; -97.2% (active) in the test with LOX IMVI melanoma; -37.2% (active) in the test with SK-MEL-28 melanoma; -3.78% (active) in the test with SK-MEL-2 melanoma; 16.2% in the test on EKVX NSCLC. Besides, the growth in the test on SN12C renal was 12.6%; in the test on UO-31 renal it was -13.5% (active); with TK-10 renal it was -18.6% (active); in the test with ACHN renal, -27.5% (active); in the test on CAKI-1 renal, -50.8% (active); in the test on CCRF-CEM leukemia, 19.3%. In addition, the growth with MOLT-4 leukemia was 3.84% (active).

`O=C1CC(c2cccc(F)c2)c2c(n[nH]c2-c2ccc(Cl)cc2)N1` (configuration not stated): the growth with HCT-15 colon was 92.5%; in the test with HT29 colon, 81.1%; with SNB-75 CNS, 97.3%; in the test with SNB-19 CNS it was 99.3%; in the test with U251 CNS, 86.1%; in the test on PC-3 prostate it was 80.5%. For the same molecule, the growth was 87.1% in the test on SK-MEL-5 melanoma; 86.2% in the test on UACC-62 melanoma; 96.9% in the test with LOX IMVI melanoma; 107% in the test on SK-MEL-28 melanoma; 110% in the test on SK-MEL-2 melanoma; 85.1% in the test on EKVX NSCLC. In addition, the growth with SN12C renal was 92.8%; in the test on UO-31 renal, 79.3%; with TK-10 renal, 94.1%; in the test with ACHN renal it was 90%; in the test with CAKI-1 renal, 77.7%; in the test on CCRF-CEM leukemia, 101%. Moreover, the growth in the test on MOLT-4 leukemia was 88%.

Turning to `COC(=O)[C@]12CC[C@@H](C)[C@H](C)[C@@H]1C1=CC[C@@H]3[C@@]4(C)C(C#N)=CC(C)=C4CC[C@@]3(C)[C@]1(C)CC2`, the growth is 89.5% with HCT-15 colon; 73.7% in the test with HT29 colon; 84.5% in the test with SNB-75 CNS; 96.3% in the test with SNB-19 CNS; 87.2% in the test on U251 CNS; 68.9% with PC-3 prostate. Besides, the growth was 86.3% with SK-MEL-5 melanoma; 69.3% with UACC-62 melanoma; 92.1% in the test with LOX IMVI melanoma; 91.4% in the test with SK-MEL-28 melanoma; 82.9% with SK-MEL-2 melanoma; 92.8% in the test on EKVX NSCLC. The growth with SN12C renal was 93.3%; with UO-31 renal, 84.8%; in the test on TK-10 renal it was 99.2%; in the test on ACHN renal, 79%; in the test with CAKI-1 renal, 76.8%; with CCRF-CEM leukemia, 16%. Besides, in the test on MOLT-4 leukemia, the growth was 78.8%.

On to `COc1ccc(C2CC(=O)c3c(O)c(OC)c(OC)c(OC)c3O2)c(O)c1` (configuration not stated), for which the growth in the test with HCT-15 colon was 10.3%; with HT29 colon, 65.3%; with SNB-75 CNS, 38.1%; in the test with SNB-19 CNS, 35.6%; in the test with U251 CNS it was 24.3%; in the test with PC-3 prostate it was 29%. Further, the growth was 20% in the test on SK-MEL-5 melanoma; 37% in the test with UACC-62 melanoma; 44.2% in the test with LOX IMVI melanoma; 61.2% with SK-MEL-28 melanoma; 52% with SK-MEL-2 melanoma; 48.4% with EKVX NSCLC. Further, the growth in the test on SN12C renal is 47.4%; in the test with UO-31 renal, 54.2%; in the test on TK-10 renal, 73.1%; with ACHN renal, 44.3%; in the test on CAKI-1 renal it was 41.1%; in the test on CCRF-CEM leukemia, 25.5%. Moreover, the growth in the test on MOLT-4 leukemia was 22.6%.

Turning to `NN1C(=O)CSC1=S`, the growth is 105% with HCT-15 colon; 83.9% with HT29 colon; 95.6% in the test on SNB-75 CNS; 116% with SNB-19 CNS; 85.6% in the test on U251 CNS; 93.4% in the test with PC-3 prostate. The growth in the test on SK-MEL-5 melanoma is 104%; in the test on UACC-62 melanoma, 116%; in the test with LOX IMVI melanoma, 98.6%; in the test on SK-MEL-28 melanoma it was 115%; with SK-MEL-2 melanoma, 95%; with EKVX NSCLC it was 98.6%. Further, the growth with SN12C renal was 102%; in the test on UO-31 renal, 94%; with TK-10 renal it was 95.2%; in the test on ACHN renal it was 107%; in the test with CAKI-1 renal it was 93.9%; with CCRF-CEM leukemia, 108%. Besides, in the test on MOLT-4 leukemia, the growth is 98.8%.

Source of the values: PubChem BioAssay (NCI).
